Test system: Vero E6 infected with SARS-CoV-2
Assay: inhibition of SARS-CoV-2 cytopathic effect; higher = more antiviral protection, active = above 15
Settings: 48 h

Measured: inhibition of SARS-CoV-2 cytopathic effect

Cc1ccc2c(c1)C(=O)[C@]1(O)CCN(c3ccccc3)C1=N2 (racemic) [blebbistatin-(+/-)]
inactive: 1 nM 0.35% | 8.33 nM -0.695% | 100 nM -1.93% | 833.33 nM -1.36% | 10000 nM -2.33%

O=C(Nc1cccc(C(F)(F)F)c1)Nc1cc(S(=O)(=O)NC2CC2)ccc1-c1ccsc1
inactive: 1 nM -0.22% | 8.33 nM -0.85% | 100 nM 0.27% | 833.33 nM 0.38% | 10000 nM 0.46%

CCCN(CCC)C(=O)Cc1c(-c2ccc(Cl)cc2)nc2ccc(Cl)cn12 [alpidem]
inactive: 1 nM -5.3% | 8.33 nM -6.64% | 100 nM -7.76% | 833.33 nM -6.87% | 10000 nM -3.74%

N[C@]1(C(=O)O)CC[C@@H](C(=O)O)C1
inactive: 1 nM 1.21% | 8.33 nM 2.87% | 100 nM 0.81% | 833.33 nM 1.58% | 10000 nM 1.7%

C=C(C)[C@@H]1CC[C@]2(C(=O)O)CC[C@]3(C)[C@H](CC[C@@H]4[C@@]5(C)CC[C@H](O)C(C)(C)[C@@H]5CC[C@]43C)[C@@H]12 [betulinic-acid]
inactive: 1 nM -1.47% | 8.33 nM -3.53% | 100 nM -2.01% | 833.33 nM 0.38% | 10000 nM 0.04%

C=CCNC1=C2C[C@@H](C)C[C@H](OC)[C@H](O)[C@@H](C)/C=C(\C)[C@H](OC(N)=O)[C@@H](OC)/C=C\C=C(/C)C(=O)NC(=CC1=O)C2=O [tanespimycin]
inactive: 1 nM -1.35% | 8.33 nM -0.13% | 100 nM -4.27% | 833.33 nM -0.63% | 10000 nM 3.92%

From the supplement of paper PMC13380429
